The list is not random: actives were taken first. Their share in the collection is about 4.5%.
GAA850 FXN act: increases GAA850 frataxin promoter reporter activity | activation, % at 6 µM | 0.56% of 360,000 active | AID 540364 | HEK293 lucGAA850 FXN promoter luciferase reporter, 24 h; percent of 10 µM SAHA response;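 active means activation above the average of all compounds screened plus 3 SD, cutoff fixed separately per campaign, cut at about 7.5% in these data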;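 further: 0% = DMSO wells and 100% = 10 µM SAHA wells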
DAX1 inh-1: blocks DAX1 repression of SF-1 activated StAR promoter | 1.1% of 370,000 active | HEK293T StAR-luciferase reporter, SF-1/DAX-1 repression relief | inhibition, % at 6.8 µM;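 active means inhibition above the mean over all tested compounds plus 3 SD, cut at about 3.6% in these data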;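 further: 0% = DAX-1 cells with DMSO and 100% = cells lacking DAX-1 with DMSO; higher inhibition means more luminescence from relief of DAX-1 repression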
ssDAF-12 act: S. stercoralis DAF-12 activation, primary screen | 1% of 370,000 active | activation, % at 6.8 µM | HEK293 ssDAF-12/GRIP1 lit1-tk-luc reporter, luminescence; % of 3 µM dafachronic acid response | AID 652126;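 active means activation above the mean over all tested compounds plus 3 SD, cut at about 0.9% in these data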;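 further: 0% = DMSO-only wells and 100% = 3 µM delta7-dafachronic acid wells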
DAX1 inh-2: NR0B1 (DAX1) inhibition | inhibition, % at 6.75 µM | P51843 | AID 504766 | HEK293 Gal4-DAX1 luciferase reporter, luminescence | 0.99% of 340,000 active;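 active means inhibition above the mean over all tested compounds plus 3 SD, cut at about 4.2% in these data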;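 further: 0% = DAX1-transfected cells with DMSO and 100% = empty-vector control cells with DMSO; inhibition shows as a rise in luminescence from relieved DAX1 repression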
Target sequence (P51843 207-470 limits assumed): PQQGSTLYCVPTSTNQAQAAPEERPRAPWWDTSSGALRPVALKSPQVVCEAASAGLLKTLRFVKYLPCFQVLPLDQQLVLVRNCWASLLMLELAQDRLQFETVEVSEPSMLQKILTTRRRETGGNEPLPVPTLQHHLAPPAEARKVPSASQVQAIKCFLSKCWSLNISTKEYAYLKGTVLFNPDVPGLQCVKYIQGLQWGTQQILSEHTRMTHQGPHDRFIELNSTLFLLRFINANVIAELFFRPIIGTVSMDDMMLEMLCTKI
hcDAF12 agonist: H. contortus DAF-12 activation, primary screen | HEK293 hcDAF-12 lit1-tk-luc reporter, luminescence; 0% DMSO, 100% Δ7-dafachronic acid | activation, % at 6.8 µM | 1.4% of 370,000 active;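 active means activation above the mean of all tested compounds plus 3 SD, cut at about 5.5% in these data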;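 further: 100% = response to 3 µM Δ7-dafachronic acid high control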
hgDAF12 agonist: activates the H. glycines DAF-12 receptor ligand-binding domain | 1.8% of 370,000 active | activation, % at 6.8 µM | AID 687014 | HEK293 GAL4-hgDAF12 UAS-luciferase reporter, agonist luminescence; normalized to butyrate control;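 active means activation above a cutoff set at the mean of all screened compounds plus 3 SD, cut at about 10% in these data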;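 further: 0% = DMSO wells and 100% = sodium butyrate wells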
DAX1 conf: NR0B1 (human) inhibition, confirmation | shares compounds with DAX1 inh-1 | HEK293T StAR-promoter luciferase reporter, SF-1/DAX-1 repression | inhibition, % at 6.8 µM | 87% of 2,400 active;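 active means inhibition above the average of every tested compound plus 3 SD, cut at about 3.8% in these data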;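 further: 0% = DAX-1 cells with DMSO and 100% = no DAX-1 control cells with DMSO; active compounds raise luminescence by relieving repression of the StAR reporter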
Target sequence (P51843 whole entry, looked up): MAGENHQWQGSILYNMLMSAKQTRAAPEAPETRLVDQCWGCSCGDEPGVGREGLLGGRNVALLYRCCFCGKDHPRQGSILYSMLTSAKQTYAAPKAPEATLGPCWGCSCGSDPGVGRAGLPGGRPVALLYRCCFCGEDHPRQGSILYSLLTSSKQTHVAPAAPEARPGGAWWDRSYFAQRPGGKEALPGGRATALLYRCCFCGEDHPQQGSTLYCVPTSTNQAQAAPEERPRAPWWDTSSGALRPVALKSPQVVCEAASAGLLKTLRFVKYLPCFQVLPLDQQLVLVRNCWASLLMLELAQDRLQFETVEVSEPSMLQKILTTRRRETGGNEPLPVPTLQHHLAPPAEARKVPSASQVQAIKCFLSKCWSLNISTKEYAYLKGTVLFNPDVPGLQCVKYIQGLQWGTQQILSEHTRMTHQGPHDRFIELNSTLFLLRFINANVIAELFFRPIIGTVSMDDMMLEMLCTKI
SF1 AF2mut Luc: counter-screen for DAX1 inhibitors: nonselective inhibitors with SF-1 AF2 mutant; shares compounds with DAX1 inh-1; HEK293 StAR-luciferase, luminescence; inhibition, % at 6.8 µM; 78% of 2,400 active; AID 652136;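 active means inhibition above the mean of all tested compounds plus 3 SD, cut at about 3% in these data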;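 further: 0% = DAX-1 transfected cells with DMSO and 100% = cells without DAX-1 with DMSO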
The depositor's hits bear a star.

What do the screens show for `COc1cc(-n2c(C)nc3cc(C(=O)N4CCCCC4)ccc32)cc(OC)c1OC`?
DAX1 inh-1: 2; ssDAF-12 act: -2; hcDAF12 agonist: 0; hgDAF12 agonist: 1

Results for Cc1cc(C(=O)CSc2nnc(N)s2)c(C)n1C1CC1 ?
GAA850 FXN act: 4; DAX1 inh-1: 5.6*; ssDAF-12 act: 0; DAX1 inh-2: 1; hcDAF12 agonist: 0; hgDAF12 agonist: 4; DAX1 conf: 4.1*; SF1 AF2mut Luc: 3

Results for Cc1ccc(OCC(=O)Nc2ccon2)c([N+](=O)[O-])c1 ?
GAA850 FXN act: 5; DAX1 inh-1: 5.3*; ssDAF-12 act: 0; DAX1 inh-2: 2; hcDAF12 agonist: 3; hgDAF12 agonist: 6; DAX1 conf: 6.5*; SF1 AF2mut Luc: 3.7*

Results for Cc1ccc(NC(=O)COC(=O)c2cccnc2)cc1 ?
GAA850 FXN act: 0; DAX1 inh-1: 0; ssDAF-12 act: -2; DAX1 inh-2: 0; hcDAF12 agonist: 0; hgDAF12 agonist: -1

How did CCn1c(=O)n2n(c1=O)[C@]1(C=C(C)C2)CN(Cc2ccc(OC)cc2OC)C(NC(=O)c2ccccc2)=N1 do in these assays?
ssDAF-12 act: -1; hcDAF12 agonist: -1; hgDAF12 agonist: 3

How did COC(=O)[C@]12C[C@H](CC(=O)NCCCN3CCCC3=O)C(=O)N(CCc3ccc(OC)c(OC)c3)C1=C[C@H](C(C)(C)C)O[C@@H]2C do in these assays?
DAX1 inh-1: 2; ssDAF-12 act: -1; hcDAF12 agonist: 1; hgDAF12 agonist: 3

What do the screens show for `Cc1ccccc1C(=O)Nc1nnc(SCC(=O)NC2CC2)s1`?
GAA850 FXN act: 2; DAX1 inh-1: 7.4*; ssDAF-12 act: 0; DAX1 inh-2: 2; hcDAF12 agonist: 4; hgDAF12 agonist: 8; DAX1 conf: 6.1*; SF1 AF2mut Luc: 3.6*

Results for O=C(Nc1ccc(F)c(Cl)c1)c1csc([C@@H]2C[C@H](O)[C@@H](CO)O2)n1 ?
GAA850 FXN act: -1; DAX1 inh-1: 4.7*; ssDAF-12 act: -1; hcDAF12 agonist: 3; hgDAF12 agonist: 2; DAX1 conf: 3; SF1 AF2mut Luc: 2

What do the screens show for `C=CCOc1c(Br)cc(/C=N/Nc2ccc(C(=O)O)cc2)cc1OCC`?
GAA850 FXN act: 6; DAX1 inh-1: 7.3*; ssDAF-12 act: -1; DAX1 inh-2: 1; hcDAF12 agonist: 4; hgDAF12 agonist: 12*; DAX1 conf: 13*; SF1 AF2mut Luc: 8.7*

What do the screens show for `Cc1ccc(CN(C)C(=O)C2CCC(=O)N(CCc3ccccc3)C2)o1` (stereo unspecified)?
GAA850 FXN act: 1; DAX1 inh-1: 5.8*; ssDAF-12 act: -1; DAX1 inh-2: 1; hcDAF12 agonist: 2; hgDAF12 agonist: 4; DAX1 conf: 4.2*; SF1 AF2mut Luc: 3.6*

Results for COc1ccc(C(=O)Nc2nnc(SCC(=O)NCc3ccco3)s2)c(OC)c1 ?
GAA850 FXN act: -3; DAX1 inh-1: 5.0*; ssDAF-12 act: 0; DAX1 inh-2: -2; hcDAF12 agonist: 2; hgDAF12 agonist: 10; DAX1 conf: 5.5*; SF1 AF2mut Luc: 0

How did Cc1ccc(C)c(NC(=O)CN(C)C(=O)c2cc3ccccc3oc2=O)c1 do in these assays?
GAA850 FXN act: 0; DAX1 inh-1: 5.9*; ssDAF-12 act: 0; DAX1 inh-2: 1; hcDAF12 agonist: 3; hgDAF12 agonist: 6; DAX1 conf: 6.8*; SF1 AF2mut Luc: 5.6*

Results for O=C(NCCc1ccc(F)cc1)c1ccc2c(=O)n3c(nc2c1)CCC3 ?
GAA850 FXN act: -1; DAX1 inh-1: 6.3*; ssDAF-12 act: 1; DAX1 inh-2: 1; hcDAF12 agonist: 4; hgDAF12 agonist: 7; DAX1 conf: 2; SF1 AF2mut Luc: 3.4*

What do the screens show for `C/C(=N\NC(=O)c1ccccc1O)c1cccs1`?
GAA850 FXN act: -5; DAX1 inh-1: 5.4*; ssDAF-12 act: -1; DAX1 inh-2: -1; hcDAF12 agonist: 2; hgDAF12 agonist: 7; DAX1 conf: 5.9*; SF1 AF2mut Luc: 2

What do the screens show for `CCCCN(C)C(=O)c1oc(=O)c2ccccc2c1-c1ccc(C)cc1`?
DAX1 inh-1: 0; ssDAF-12 act: -1; hcDAF12 agonist: -1; hgDAF12 agonist: -1

Results for O=C(/C=C/c1ccc(S(=O)(=O)N2CCOCC2)cc1)NCc1ccccc1F ?
GAA850 FXN act: 4; DAX1 inh-1: 5.0*; ssDAF-12 act: -1; DAX1 inh-2: 0; hcDAF12 agonist: 0; hgDAF12 agonist: -3; DAX1 conf: 0; SF1 AF2mut Luc: 1

Results for CCOC(=O)[C@]12CCCCC/C=C\1N(Cc1ccc(OC)cc1)C(=O)[C@H]2CC(=O)N1CCCC1 ?
DAX1 inh-1: -1; ssDAF-12 act: -1; hcDAF12 agonist: 0; hgDAF12 agonist: -3

How did O=C(NCc1ccccn1)c1ccc(Cl)s1 do in these assays?
GAA850 FXN act: 1; DAX1 inh-1: 0; ssDAF-12 act: -1; DAX1 inh-2: 1; hcDAF12 agonist: 1; hgDAF12 agonist: -1

What do the screens show for `O=[N+]([O-])c1ccc(CSc2nnc(-c3cccc(Cl)c3)n2Cc2ccco2)cc1`?
DAX1 inh-1: -3; ssDAF-12 act: -2; hcDAF12 agonist: -5; hgDAF12 agonist: -1

How did O=C(c1ccccc1)c1ccc(O)cc1O do in these assays?
GAA850 FXN act: 4; DAX1 inh-1: 0; ssDAF-12 act: -2; DAX1 inh-2: 3; hcDAF12 agonist: 0; hgDAF12 agonist: 0

Results for Cc1ccc(NC(=O)CCc2c(C)nn(-c3ccc(N4CCCCC4)nn3)c2C)cc1F ?
GAA850 FXN act: 5; DAX1 inh-1: 10*; ssDAF-12 act: 0; DAX1 inh-2: 0; hcDAF12 agonist: 1; hgDAF12 agonist: 11*; DAX1 conf: 8.2*; SF1 AF2mut Luc: 4.0*

How did Cc1onc(-c2ccc(Cl)cc2)c1-c1ccn(S(=O)(=O)c2ccccc2Cl)n1 do in these assays?
DAX1 inh-1: -1; ssDAF-12 act: -2; hcDAF12 agonist: 0; hgDAF12 agonist: 6

Source: PubChem BioAssay (The Scripps Research Institute Molecular Screening Center)
